Reference: PMC4336329 (PLoS ONE, 2015)
Hit rate of the full screen: of about 310,000 compounds, about 2,200 (0.71%) showed an effect of 50% or more. The effect is printed as a negative number. The sample holds strong results, similar compounds and a random draw of the others, so the mix is not that of the screen.

molecular target: human ether-à-go-go-related gene (hERG) potassium channel (human, UniProt Q12809); test: primary screen, population patch clamp on CHO cells stably expressing hERG; higher = less effect of the substance
Sequence (Q12809 whole entry, looked up): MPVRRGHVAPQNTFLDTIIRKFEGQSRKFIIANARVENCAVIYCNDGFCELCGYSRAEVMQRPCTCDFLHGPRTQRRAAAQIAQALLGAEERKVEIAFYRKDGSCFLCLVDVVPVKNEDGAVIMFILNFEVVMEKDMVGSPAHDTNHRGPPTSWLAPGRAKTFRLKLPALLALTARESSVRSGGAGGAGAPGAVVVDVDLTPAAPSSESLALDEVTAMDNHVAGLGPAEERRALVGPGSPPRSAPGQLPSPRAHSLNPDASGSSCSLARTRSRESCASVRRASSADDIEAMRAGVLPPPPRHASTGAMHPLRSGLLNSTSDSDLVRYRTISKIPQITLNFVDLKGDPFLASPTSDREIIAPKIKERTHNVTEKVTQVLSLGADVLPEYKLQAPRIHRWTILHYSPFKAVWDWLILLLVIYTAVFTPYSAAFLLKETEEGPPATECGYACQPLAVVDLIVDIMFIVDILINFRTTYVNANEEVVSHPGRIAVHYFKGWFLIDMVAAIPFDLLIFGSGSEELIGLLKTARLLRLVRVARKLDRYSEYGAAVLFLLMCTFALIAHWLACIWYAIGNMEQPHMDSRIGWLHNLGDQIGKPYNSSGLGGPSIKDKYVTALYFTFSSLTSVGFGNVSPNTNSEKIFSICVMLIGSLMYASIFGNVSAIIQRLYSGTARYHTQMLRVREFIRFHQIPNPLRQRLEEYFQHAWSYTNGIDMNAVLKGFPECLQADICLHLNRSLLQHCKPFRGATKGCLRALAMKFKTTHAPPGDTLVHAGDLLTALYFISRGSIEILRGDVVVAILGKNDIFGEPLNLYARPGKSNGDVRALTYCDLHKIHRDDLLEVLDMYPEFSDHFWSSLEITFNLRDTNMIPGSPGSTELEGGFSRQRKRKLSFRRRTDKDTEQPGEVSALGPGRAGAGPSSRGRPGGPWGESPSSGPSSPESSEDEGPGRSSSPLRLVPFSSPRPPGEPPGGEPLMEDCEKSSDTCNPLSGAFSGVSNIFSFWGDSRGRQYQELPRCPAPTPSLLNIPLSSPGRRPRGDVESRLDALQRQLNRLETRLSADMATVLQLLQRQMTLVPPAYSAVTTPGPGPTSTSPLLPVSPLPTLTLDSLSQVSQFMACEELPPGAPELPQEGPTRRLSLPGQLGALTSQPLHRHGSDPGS

In order of rising “hERG current change (%, negative = inhibition) at 1uM” value:
1. O=C(CSc1ccc2nnc(-c3ccccn3)n2n1)N1CCN(c2ccccc2)CC1  -89.9%
2. CCN(CC)CCN(C(=O)C1=COCCO1)c1nc2c(OC)ccc(OC)c2s1.Cl  -84.9%
3. COC(=O)c1ccc(CN2CCC(CO)(CCOc3ccccc3)CC2)cc1  -81.7%
4. CSc1ccc(CN2CCC(CO)(CCOc3ccccc3)CC2)cc1  -81.2%
5. COc1ccc(CCNC(=O)C2CCN(Cc3nc(-c4cccc(Cl)c4)oc3C)CC2)cc1OC  -80.9%
6. COc1ccc(CCNC(=O)C2CCCN(Cc3nc(-c4cccc(Cl)c4)oc3C)C2)cc1OC (stereo not shown)  -76.7%
7. COc1ccccc1CNC(=O)C1CCN(Cc2nc(-c3cccc(Cl)c3)oc2C)CC1  -68.3%
8. CCN1CCN(c2c(C(=O)c3ccc(OC)cc3)cnc3ccccc23)CC1  -67.9%
9. CCOc1ccc2ncc(C(=O)c3ccc(OC)cc3)c(N3CCN(CC)CC3)c2c1  -66%
10. CCN(CC)CCN(C(=O)C1=COCCO1)c1nc2cc3c(cc2s1)OCO3.Cl  -63.3%
11. O=C(c1cc2cc([N+](=O)[O-])ccc2oc1=O)N1CCN(C2CCCCC2)CC1  -60.8%
12. COc1ccc(CCNC(=O)C2CCN(Cc3nc(-c4ccccc4C)oc3C)CC2)cc1OC  -59.9%
13. Cc1ccc(C)c(CSc2ccc3nnc(-c4ccccn4)n3n2)c1  -54.3%
14. CCN(CC)CCN(C(=O)c1ccc([N+](=O)[O-])cc1)c1nc2c(OC)cccc2s1.Cl  -53.4%
15. Cc1oc(-c2ccccc2F)nc1CN1CCC(C(=O)NCCC2=CCCCC2)CC1  -51.1%
16. Cc1ccccc1CSc1ccc2nnc(-c3ccccn3)n2n1  -50.9%
17. COc1ccc(-n2c(Cc3cccn3C)nnc2SCC(=O)Nc2cc(Cl)ccc2OC)cc1  -50.9%
18. CCc1ccc(C(=O)c2cnc3ccc(OC)cc3c2N2CCN(CC)CC2)cc1  -46.6%
19. COC(=O)c1ccc(CN2CCC(CO)(Cc3cccc(OC)c3)CC2)cc1  -45.3%
20. CCOc1cccc2sc(N(CCN(CC)CC)C(=O)c3cccc([N+](=O)[O-])c3)nc12.Cl  -44.9%
21. CCOc1ccc(C(=O)c2cnc3ccccc3c2N2CCN(CC)CC2)cc1  -43.9%
22. CC(=O)Nc1ccc(CN2CCC(CO)(CCOc3ccccc3)CC2)cc1  -43.8%
23. CCc1ccc(-c2nc(CN3CCC(C(=O)NCCc4ccc(OC)c(OC)c4)CC3)c(C)o2)cc1  -40%
24. CCN(CC)CCN(C(=O)C1=COCCO1)c1nc2cc(C)cc(C)c2s1.Cl  -36.7%
25. Cc1ccc(CSc2ccc3nnc(-c4ccccn4)n3n2)cc1  -36.5%
26. CCN(CC)CCN(C(=O)C1=COCCO1)c1nc2ccc(C)cc2s1.Cl  -34%
27. CCN(CC)CCN(C(=O)c1ccc(C(=O)c2ccccc2)cc1)c1nc2c(OC)cccc2s1.Cl  -33%
28. Cc1ccccc1-c1nc(CN2CCC(C(=O)NCCC3=CCCCC3)CC2)c(C)o1  -32%
29. Cc1oc(-c2cccc(Cl)c2)nc1CN1CCC(C(=O)NCC2CCCO2)CC1 (stereo not shown)  -31.8%
30. CCN(CC)CCN(C(=O)c1ccc2c(c1)OCCO2)c1nc2cc3c(cc2s1)OCO3.Cl  -18.3%
31. COc1ccc(CCNC(=O)C2CCN(Cc3nc(-c4ccccc4F)oc3C)CC2)cc1OC  -17.3%
32. CCOC(=O)c1cnc2ccc(OCC)cc2c1N1CCN(C)CC1.Cl  -15.6%
33. CCc1ccc(-c2nc(CN3CCC(C(=O)NCc4ccccc4OC)CC3)c(C)o2)cc1  -13.1%
34. Cc1c(Cl)c([N+](=O)[O-])nn1CCCC(=O)Nc1cc(Cl)ccc1Cl  -10.9%
35. Cl.Clc1ccc(-c2ccc(CNCc3ccccn3)o2)cc1  -5.94%
36. COc1ccc(-n2c(Cc3cccn3C)nnc2SCC(=O)Nc2ccccc2OC)cc1  -4.23%
37. CCc1ccc(-c2nc(CN3CCCC(C(=O)NCCc4ccc(OC)c(OC)c4)C3)c(C)o2)cc1 (stereo not shown)  -3.23%
38. Cc1cccc2cc(CN(Cc3cccs3)Cc3nnnn3Cc3ccccc3)c(=O)[nH]c12  -3.15%
39. OCCOc1cccc(CN2CCC(CO)(CCOc3ccccc3)CC2)c1  -2.72%
40. COc1ccc(CCNC(=O)C2CCCN(Cc3nc(-c4ccccc4C)oc3C)C2)cc1OC (stereo not shown)  -2.12%
41. CCN1CCN(C(=O)c2cc3cc([N+](=O)[O-])ccc3oc2=O)CC1  -1.11%
42. OCC1(CCOc2ccccc2)CCN(Cc2ccncc2)CC1  -0.954%
43. CCOc1ccc(N(CC(=O)OC)S(=O)(=O)c2ccc(OC)c(OC)c2)cc1  -0.463%
44. O=C(NN=C1C2CC3CC(C2)CC1C3)c1ccncc1  -0.112%
45. Cc1oc(-c2ccccc2F)nc1CN1CCC(C(=O)NC2CC2)CC1  0.032%
46. CCN(C(=O)C1=COCCO1)c1nc2c(C)cccc2s1  0.721%
47. COc1ccc(-c2csc(NC(=O)CN3C(=O)NC4(CCCC4)C3=O)n2)cc1  1.42%
48. COc1ccc(C(=O)C(OC(=O)c2ccccc2)c2ccccc2)cc1 (stereo not shown)  2.14%
49. CCOC(=O)N1CCN(C(=O)CSc2ccc3nnc(-c4ccccn4)n3n2)CC1  2.22%
50. COc1ccc(Cl)cc1NC(=O)CSc1nnc(Cc2cccn2C)n1-c1ccc(F)cc1  2.71%
51. O=C(NO)c1ccc(C(=O)N(C2CCCCC2)C2CCCCC2)cc1  3.06%
52. CCN1CCN(CCNC(=O)C2CCCN(Cc3nc(-c4cccc(Cl)c4)oc3C)C2)CC1 (stereo not shown)  3.86%
53. c1csc(CN2CCN(Cc3cccs3)C2c2cccs2)c1  4.62%
54. Cn1cnnc1SC(C(=O)Nc1ccc(F)cc1)c1ccccc1 (stereo not shown)  4.93%
55. CNc1sc(C(=O)c2ccc(F)cc2)c(N)c1-c1nc2ccccc2s1  5.15%
56. O=C(Nc1ccc(SC(F)F)cc1)C12CCC(CC1)C2  5.66%
57. Cc1ccc(C(=O)NNC(=O)c2n[nH]c(=O)c3ccccc23)cc1C  5.71%
58. Cc1ccc(NC(=O)CSc2ccc3nnc(-c4ccccn4)n3n2)cc1  5.84%
59. O=C(CP(=O)(c1ccccc1)c1ccccc1)N1CCCCC1  6.28%
60. O=C(CSc1ccc2nnc(-c3ccccn3)n2n1)N1CCOCC1  6.32%
61. O=C(c1ccc(=O)[nH]c1)N1CCN(S(=O)(=O)c2ccc3ccccc3c2)CC1  6.52%
62. C/C(CC(=O)NCc1ccco1)=N\NC(=O)C(c1ccccc1)c1ccccc1  6.69%
63. CN(C)CCN(C(=O)CN1C(=O)c2ccccc2C1=O)c1nc2cc3c(cc2s1)OCO3.Cl  7.04%
64. CCOc1ccc(CCNC(=O)CCc2nnc3ccc(N4CCOCC4)nn23)cc1OCC  7.73%
65. Cc1ccc(N2CC(C(=O)Nc3ccc(S(=O)(=O)N4CCOCC4)cc3)CC2=O)cc1Cl (stereo not shown)  7.84%
66. Cc1ccccc1NC(=O)CSc1ccc2nnc(-c3ccccn3)n2n1  7.85%
67. O=C(c1cc2cc([N+](=O)[O-])ccc2oc1=O)N1CCOCC1  7.86%
68. COc1ccc(OCCOC(=O)c2[nH]c(C)c(C(C)=O)c2C)cc1  8.51%
69. COc1cc2ncc(C(=O)c3ccccc3)c(N3CCN(Cc4ccccc4)CC3)c2cc1OC  8.52%
70. COc1ccc(-c2ccc(S(=O)(=O)n3nc(OC(=O)c4cccs4)cc3N)cc2)cc1  8.64%
71. CCOc1ccccc1N1CCN(C(=O)c2cc(-c3cc(OC)ccc3OC)nc3ccccc23)CC1  8.96%
72. COc1ccc(Cc2nc3ccc(C(=O)NC(C)c4cn(C)nc4C)cc3o2)cc1 (stereo not shown)  9.59%
73. CN(CC(=O)Nc1ccccc1Cl)C(=O)COC(=O)c1nc(Cl)c(Cl)c(Cl)c1Cl  9.88%
74. C/C(=N/NC(=O)c1ccc2c(c1)OCO2)c1cccc(NC(=O)C(C)(C)C)c1  9.89%
75. COc1ccc(S(=O)(=O)n2nc(OC(=O)C3CCCCC3)cc2N)cc1  9.89%
76. CNNC(=S)NCCC1=CCCCC1  10.2%
77. C=CCn1c(COc2ccc(Cl)cc2)nnc1SCC(=O)c1c(N)n(C)c(=O)n(C)c1=O  10.5%
78. Cc1ccccc1CSc1nnc(-c2ccccn2)n1C  10.8%
79. C/C(N)=C(/C#N)C(=O)CSc1nc2ccc(C)cc2[nH]1  11%
80. COc1ccccc1C(=O)N/C(=C/c1ccccc1)C(=O)NC(CCSC)C(=O)O (stereo not shown)  12%
81. Cc1oc(-c2cccc(Cl)c2)nc1CN1CCC(C(=O)NCCCN2CC(C)CC(C)C2)CC1 (stereo not shown)  13.9%
82. Cc1ccccc1C(=O)Nc1ccnc(-c2ccncc2)n1  14.1%
83. O=C(CCS(=O)(=O)c1ccc(Br)cc1)Nc1ccccn1  15.2%
84. COc1ccc(C2NN=C(c3ccc(C)cc3)S2)cc1OC (stereo not shown)  16.1%
85. CCCc1ccc(-c2cc(C(=O)NCCc3ccc(S(N)(=O)=O)cc3)c3ccccc3n2)cc1  16.3%
86. CC(Oc1ccccc1)C(=O)Nc1ccc(S(=O)(=O)N2CCCC2)cc1 (stereo not shown)  16.8%
87. CC1CCCCC1NC(=O)CCn1c(=O)sc2ccccc21 (stereo not shown)  18%
88. CC12CC3(C)CC(C)(C1)CC(C(=O)NCC(=O)O)(C2)C3  19.5%
